Test results reported in PubChem BioAssay AID463173 (ICCB-Longwood Screening Facility, Harvard Medical School, 2010).
Out of some 52,000 compounds screened, about 4,300 (8.3%) were called active. No stated cut-off is given here; in the data, active means survival mostly below about 52% (no sharp cut-off); inactive means mostly above about 56%. The entries come from a sample that favours actives as a whole.

These compounds were tested on DeltatarO mutant (assay: growth inhibition of S. aureus wild type versus tarO mutant, primary screen, teichoic acid synthesis inhibitors, RN4220, OD600 (AID 463173)). Details: OD600, 18 h, hits give low values, screened at 18.75 µg/mL (by protocol).

| SMILES | survival |
| --- | --- |
| Cc1cccc(CNS(=O)(=O)c2ccc(-c3cnc(C4CC4)o3)cc2)c1 | 52% (active) |
| Cc1cc(C)c2c(=O)cc(C(=O)Nc3nc4ccc(F)cc4s3)oc2c1 | 61% (inactive) |
| Cc1cccc(NC(=O)N2CC=C(c3c[nH]c4ccccc34)CC2)c1C | 73% (inactive) |
| O=S(=O)(NCc1nc2cccnc2n1Cc1ccccc1Cl)c1ccc(F)c(Cl)c1 | 87% (inactive) |
| COCCCNC(=O)c1ccc2nc(Cc3ccc(OC)cc3)oc2c1 | 69% (inactive) |
| COc1ccc(-c2cc(-c3ccccc3)nc(SCC(=O)Nc3ccccc3F)c2C#N)cc1 | 140% (inactive) |
| CCc1ccc(NC(=O)CN2CCSc3ccc(S(=O)(=O)N4CCCC4)cc32)cc1 | -4% (active) |
| Cc1ccc(NC(=O)CCC(=O)N2Cc3ccccc3Oc3ncccc32)cc1 | 49% (inactive) |
| Cc1ccc(-n2c(SCCC(C)C)nc3sc4c(c3c2=O)CC(C)(C)OC4)cc1 | 49% (inactive) |
| C=CCN1C(=O)C2(C(C#N)=C(N)Oc3n[nH]c(COC)c32)c2ccccc21 (centres undefined) | 109% (inactive) |
| Cc1ccc(C)c(NC(=O)Cn2cc(C(=O)c3ccco3)c3ccccc32)c1 | 64% (inactive) |
| COc1ccc(CNC(=O)Cn2c(=O)nc(-c3ccccc3F)c3cc(Cl)ccc32)cc1 | 72% (inactive) |
| CC1=C(C(=O)OC2CCCC2)C(c2ccccc2Cl)CC(=O)N1 (centres undefined) | 70% (inactive) |
| Cc1ccc(Oc2c(C(F)(F)F)oc3cc(OCC(=O)NC4CCCCC4)ccc3c2=O)cc1 | 46% (active) |
| CC(C)c1cnc2c(c1SCC(=O)Nc1cccc(F)c1)c(=O)n(C)c(=O)n2C | 81% (inactive) |
| COc1ccc(C(=O)Oc2c(Sc3ccccc3)c(C)nn2-c2ccccc2)cc1OC | 47% (inactive) |
| CCOC(=O)C1CCN(C(=O)Cn2ncc3c([nH]c4ccccc43)c2=O)CC1 | 25% (active) |
| CCOCCCNC(=O)c1ccc2c(c1)NC(=O)C(CS(=O)(=O)Cc1ccc(F)cc1Cl)N2 (centres undefined) | 88% (inactive) |
| O=C(Nc1nnc(N2CCCCCC2)s1)Nc1cc(F)ccc1F | 103% (inactive) |
| COC(=O)c1c(C)sc(-c2c(-c3ccc(OC)c(F)c3)[nH]c3c2c(=O)n(C)c(=O)n3C)c1O | 120% (inactive) |
| O=C(Nc1nnc(S(=O)(=O)N2CCOCC2)s1)c1ccccc1Cl | 79% (inactive) |
| COc1ccc(NC(=O)N(Cc2nnc3n2CCCCC3)c2ccc(OC)c(Cl)c2)cc1 | 60% (inactive) |
| COc1ccccc1/C=C/C(=O)N1CCC(C(N)=O)CC1 | 99% (inactive) |
| COc1c(C)cc(S(=O)(=O)Nc2cccc(-c3ccc(N4CCOCC4)nn3)c2)c(C)c1C | 91% (inactive) |
